# Screening results: PubChem, several laboratories
# Only some compounds are listed: those with a hit (about 4.6% of all), similar ones and a draw of the others.
# SKKanGAS inh = blocks kanamycin growth of S. pyogenes SKKanGAS strain. inhibition, % at 7.5 µM. 1.3% of 300,000 active. BacTiter-Glo, 6 h;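 active = mean replicate score, as percent of positive control median, at least 50; inconclusive = mean below 50 but one replicate at or above 50; inactive = mean and every replicate below 50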;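 note: strain carries kanamycin resistance gene driven by streptokinase promoter and grows in 40 µg/ml kanamycin; loss of luminescence reflects streptokinase promoter inhibition or plain growth inhibition; 0% = median of DMSO wells and 100% = positive control at its reference dose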
# tim23-1 inh = inhibits growth of tim23-1 mutant yeast. AID 463212. inhibition, % at 20 µM. 1.3% of 330,000 active. S. cerevisiae tim23-1 growth, BacTiter-Glo luminescence, 24 h;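 active = growth inhibition of the mutant yeast at or above 50%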;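 note: temperature-sensitive mutant grown at 25 °C; plate controls were DMSO-treated mutant yeast for no effect and medium wells lacking yeast for full effect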
# V-ATPase pH = regulators of yeast V-ATPase proton transport | S. cerevisiae, pHLuorin cytosolic pH fluorescence | response, % at 10 µM | 0.37% of 350,000 active; in the data active = response mostly above about 7.3%, no sharp cut-off; inactive = mostly below about 5.4%; note: actives read high
# tim10-1 inh = growth inhibitors of tim10-1 mutant yeast. S. cerevisiae tim10-1 ts strain growth, BacTiter-Glo, 24 h. inhibition, % at 20 µM. 2.2% of 330,000 active. AID 463190;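 active = inhibition of at least 40%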;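 note: mutant grown at 25 °C; 0% = DMSO wells with yeast and 100% = wells holding no yeast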
# TIM10 inh = growth inhibitors of TIM10 yeast strain; S. cerevisiae TIM10 strain growth, BacTiter-Glo luminescence, 24 h; inhibition, % at 10 µM; 1.4% of 330,000 active;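 active = inhibition of 40% or more at the single tested concentration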;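 note: wild-type TIM10 isogenic control strain grown at permissive 25 °C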
# PfHsp90 set2 = growth inhibition of yeast expressing Plasmodium Hsp90 | S. cerevisiae expressing PfHsp90, BacTiter-Glo ATP, 48 h; yeast lacking PDR1 and PDR3 efflux regulators | inhibition, % at 9.4 µM | 0.32% of 310,000 active | AID 504621;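 active = every replicate shows inhibition above about 80%, whatever the replicate mean, limit read from the data; inconclusive = mean inhibition reaches the set limit but some replicate falls short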;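 note: 0% = DMSO neutral controls and 100% = 20 µM radicicol positive controls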
# An asterisk follows results filed as active; ? = inconclusive; nt = no result shown.
SMILES,SKKanGAS inh,tim23-1 inh,V-ATPase pH,tim10-1 inh,TIM10 inh,PfHsp90 set2
CC(C)CN1C(=S)SC(C)(C)C1n1oc(=O)n(-c2ccc(Cl)cc2)c1=O (stereo not drawn),70.9*,30.8,-6.5,13.5,22.4,nt
CCC(CC)C1=NN2C(=N)/C(=C\c3cc(C)n(-c4cccc(C)c4)c3C)C(=O)N=C2S1,85.8*,10.9,-1.4,4.8,13.5,-34.2
C=CC[C@@H](CC(=O)N[C@H](CO)Cc1ccccc1)C(=O)NC[C@H](OC(=O)[C@@H](CC=C)Cc1ccc(F)cc1)c1ccccc1,nt,22.0,-0.3,11.1,3.1,-2.5
O=C(Nc1ccccc1C(=O)Nc1nnc(C(F)(F)F)s1)c1ccccc1Cl,100.6*,9.6,4.1,6.6,9.0,-3.0
COc1ccc(C(=O)O/N=C2\C(=O)N(C)c3ccccc32)cc1,-1.6,-343.6,-1.0,-347.7,-139.4,105.3*
Fc1ccc(C(CCNCc2ccccn2)c2ccc(Cl)cc2)cc1 (stereo not drawn),64.4*,19.9,1.9,35.0,23.9,-0.9
CCN(CC)C(=S)Sc1c(-c2ccccc2)c2cc(Cl)ccc2[nH]c1=O,91.6*,11.5,-1.2,30.3,22.8,-7.3
CCCCNC(=O)Oc1c(Br)cc2sc(=O)oc2c1Br,nt,-10.9,nt,35.3,-9.1,nt
CCOc1ccc(S(=O)(=O)NCc2cccs2)cc1,-6.1,21.2,-5.2,23.5,8.5,4.2
CC(=O)N1CCN(c2ccc(OC[C@H]3CO[C@](Cn4ccnc4)(c4ccc(Cl)cc4Cl)O3)cc2)CC1,7.1,-223.2,-0.8,-151.9,-149.5,104.4*
CC(C)Cc1nc(N2CCCCC2)c(C#N)c2c1CCC2,51.3*,-10.3,5.6,4.3,12.7,3.6
Cc1cc(C)nc(N/N=C/c2ccc(Cl)cc2)n1,-1.6,-19.4,2.7,-5.1,10.9,-22.4
O=c1[nH]c(SCc2ccccc2)nc2[nH]ncc12,-6.0,27.4,-2.3,9.4,6.6,nt
CCc1cc(C(=O)N2CCCC(C(=O)c3cccc4ccccc34)C2)n(C)n1 (stereo not drawn),-5.9,11.3,-0.9,14.2,12.0,12.3
Cc1ccc(C(C)C)c(OCc2ccc(C(=O)N/N=C/c3cccc(O)c3O)cc2)c1,86.3*,nt,-3.0,nt,nt,121.9*
Cc1ccccc1-n1c(SCC(=O)NC(N)=O)nc2sc(-c3ccccc3)cc2c1=O,85.9*,19.6,-2.3,20.2,25.1,-21.8
Cc1ccc(-c2nnc(NC(=O)c3ccco3)o2)c(C)c1,83.7*,20.9,0.0,21.9,5.5,-22.1
Cc1cccc(Nc2nnc(-c3ccc(N4CCOCC4)c([N+](=O)[O-])c3)c3ccccc23)c1,58.9*,26.0,-2.2,20.0,23.5,11.1
O=C(CSc1nnnn1-c1ccccc1)Nc1ncc(Cc2ccccc2Cl)s1,-17.7,3.0,5.6,9.1,16.7,-7.0
Cc1ccc(-n2nnnc2SCC(=O)c2c(N)n(C3CC3)c(=O)[nH]c2=O)cc1,nt,-2.5,747.8*,-19.7,-29.6,-9.8
COc1ccc(-c2cc(C(=O)O)c3c(C)nn(-c4ccccn4)c3n2)cc1,5.1,8.6,nt,5.6,-6.2,nt
CCCNC(=O)C(=O)NCCC1=CCCCC1,0.4,-2.3,-5.6,-7.5,-6.6,nt
Cc1ccc(NC(=O)CCn2c(=O)[nH]c3ccsc3c2=O)cc1,-0.9,2.4,-0.3,16.5,2.9,7.3
Cc1ccc(C)c(Nc2nc(-c3ccncc3)nc3ccccc23)c1,15.1,13.5,0.8,5.8,0.4,-14.1
COc1ccccc1C(=O)NCC(=O)OCC(=O)c1ccc2c(c1)-c1ccccc1C2,7.1,-5.3,-5.3,10.6,-5.2,7.7
SMILES,SKKanGAS inh,tim23-1 inh,V-ATPase pH,tim10-1 inh,TIM10 inh,PfHsp90 set2
CO[C@H]1/C=C/O[C@@]2(C)Oc3c(C)c(O)c4c(O)c(c(C=NN5CCN(C)CC5)c(O)c4c3C2=O)NC(=O)/C(C)=C\C=C\[C@H](C)[C@H](O)[C@@H](C)[C@@H](O)[C@@H](C)[C@H](OC(C)=O)[C@@H]1C,nt,12.2,-0.7,14.3,2.0,-31.9
O=C1c2cccc3cccc(c23)C(=O)N1CC1CCN(CC(O)COc2ccc3ccccc3c2)CC1 (stereo not drawn),70.2*,-73.2,-3.7,-90.5,37.1,18.8
CC1(C)CC(=O)C2=C(C1)OC1=C(C2)C(=O)CC(C)(C)C1,-2.2,16.7,145.8*,22.9,12.1,1.0
CC(C)c1ccc(OCC(=O)NNC(=S)NC(=O)c2cccs2)c(Br)c1,78.3*,31.4,-2.3,33.8,23.0,-16.3
Cc1cc(/C=C2\SC(=S)NC2=O)c(C)n1-c1cccc(O)c1,81.5*,27.2,-2.9,9.6,0.9,93.8*
O=S(=O)(/C=C/c1ccccc1)NC1CCCCCC1,16.6,13.2,-2.2,-30.4,-137.2,99.3*
Cc1ccc(CNc2oc(-c3ccco3)nc2C#N)cc1,3.0,33.0,-3.5,12.2,11.2,-25.7
Cc1cccc(NC(=O)c2sc(Cl)nc2-c2ccccc2)c1,67.4*,30.9,5.4,24.7,6.7,-14.3
CCCCCCN1C=CC=C/C1=C\C=C(C#N)C#N,-2.9,27.9,-1.3,30.2,29.6,0.1
C=CCNC(=O)NC(=O)CN1C(=O)NC(c2ccccc2)(c2ccccc2)C1=O,6.2,9.1,-4.8,-6.3,2.7,9.9
CC(CCc1ccccc1)NC(=O)C(Cc1ccccc1)NC(N)=O (stereo not drawn),-1.5,1.2,-3.2,-13.0,3.9,-1.9
O=C(c1cccs1)N1CCN=C1SCc1cccnc1,-1.1,12.7,-4.5,24.8,-7.5,8.4
O=C(Nc1cccc(Cl)c1N1CCCCC1)c1ccc2c(c1)OCCO2,62.0*,11.3,-0.6,17.5,9.7,-21.4
O=S(=O)(Nc1ccc2ccccc2n1)c1ccccc1,-0.7,8.5,3.4,-4.0,-5.8,16.5
CN(C)c1ccc(C2Nc3ccccc3C(=O)N2NS(C)(=O)=O)cc1 (stereo not drawn),-0.9,-5.2,0.6,9.9,4.7,34.9
Cc1ccc(S(=O)(=O)Nc2ccc3ccccc3c2[N+](=O)[O-])cc1,nt,nt,0.3,nt,nt,115.4*
Cc1nc(Nc2cnc(/C=C/c3cc(C(=O)Nc4cccc(C(F)(F)F)c4)ccc3C)cn2)cc(N2CCNCC2)n1,72.3*,24.1,nt,35.1,7.3,nt
COc1cccc(C(=O)Nc2nnc(-c3ccc(Cl)cc3)o2)c1,88.0*,-26.3,-0.2,12.7,-6.9,74.2
N#Cc1nc(-c2ccc(OCc3ccccc3Cl)cc2)oc1NCCCn1ccnc1,73.6*,35.4,nt,25.9,8.3,nt
CN(c1ccccc1)c1ccc(/C=C/[N+](=O)[O-])cc1,12.0,nt,-3.3,nt,nt,106.0*
CCOC(=O)C1C(=O)NC(N2CCN(Cc3ccccc3)CC2)=NC1c1ccco1 (stereo not drawn),0.5,2.4,-1.6,8.3,8.0,0.9
Cc1nn(-c2ccccc2)c(C)c1-c1nnc(-c2c(C)nn(-c3ccccc3)c2C)o1,57.0*,-7.7,-2.1,-12.7,-23.8,-8.1
COc1ccc(N(C)S(=O)(=O)c2cccc(C(=O)Nc3cccc(C(=O)NC4CC4)c3)c2)cc1,nt,8.7,-1.9,4.0,10.1,-2.1
CCOc1cc(/C=C2/C(=N)N3C(=NC2=O)SN=C3S(C)(=O)=O)ccc1OS(=O)(=O)c1ccccc1,23.5,14.9,-1.9,6.2,8.2,-104.3
